Results published in PubChem BioAssay.

Assay: probe aNOTCH3 binding on compound microarray – biochemical, small-molecule microarray, 635/667 nm fluorescence, primary screen (AID 1120);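 note: probe is a biotin-tagged antibody raised against NOTCH3 rather than NOTCH3 protein; score merges spot fluorescence near 667 nm with spot signal to noise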
Details: higher = more signal

Q: Which composite z-score does the source give for CCCN1C(=O)[C@@]2(CCC(=O)OC(C)(C)C)N=C(c3ccc(OCCCO)cc3)O[C@H]2c2ccccc21 here?
A: Its composite z-score is 0.0225.

Q: With O=C(O)[C@H]1C[C@H]2C(=O)NCC(=O)N2[C@H]1c1ccc(O)cc1 as the compound, how does the composite z-score read?
A: Its composite z-score is 0.791.

Q: With CC(C)c1ccc(NN2C(C(O)c3ccc(N(C)C)cc3)C=CC3C(=O)N(c4ccccc4)C(=O)C32)cc1 (stereo not given) as the compound, how does the composite z-score read?
A: The composite z-score was 0.432.

Q: With CCC[C@@H]1C=C(C(=O)O)[C@H](c2ccc(C)cc2)N1S(=O)(=O)c1ccc(C)cc1 as the compound, how does the composite z-score read?
A: The composite z-score was 0.195.

Q: For CC(C)c1ccc(NN2C(C(O)c3c(F)cccc3Cl)C=CC3C(=O)N(c4ccccc4)C(=O)C32)cc1 (stereo not given), which composite z-score is on record?
A: The composite z-score was 0.704.

Q: Which composite z-score does the source give for CC(C)=CCCC(C)=CC(O)C1C=CC2C(=O)N(c3ccccc3)C(=O)C2N1Nc1ccccc1 (stereo not given) here?
A: Its composite z-score is 0.461.

Q: For COCC1=C2[C@@H](CCc3ccccc3)OB(O)C[C@@H]2[C@@H]2C(=O)N(Cc3ccccc3)C(=O)[C@@H]2C1, which composite z-score is on record?
A: Its composite z-score is -0.102.

Q: With COC(=O)[C@@]1(Cc2ccc(OC)cc2)[C@H]2c3cc(C(=O)N4CCCC4)n(CCc4c[nH]c5cc(F)ccc45)c3C[C@H]2CN1C(=O)c1ccccc1 as the compound, how does the composite z-score read?
A: Its composite z-score is 0.127.

Q: For CC(C)N1CC=CC23O[C@@H]4C=CCOC(=O)[C@@H]4[C@H]2C(=O)N(CCO)[C@@H]3C1=O (stereo not given in full), which composite z-score is on record?
A: The composite z-score was -0.299.

Q: With COC(=O)C(CC#Cc1ccc2c(c1)[C@]1(C(=O)N2)[C@H](c2ccc(OCCO)cc2)N2[C@H](c3ccccc3)[C@H](c3ccccc3)OC(=O)[C@H]2[C@@H]1C(=O)NC[C@H](O)c1ccccc1)C(=O)OC as the compound, how does the composite z-score read?
A: The composite z-score was 0.0556.

Q: Which composite z-score does the source give for CC(C)NC(=O)[C@@]1(Cc2ccccc2I)c2ccccc2C(=O)N(Cc2ccccc2)[C@H]1c1ccc(CO)cc1 here?
A: Its composite z-score is 0.204.

Q: With CCOC(=O)C[C@H]1[C@H](OC(=O)Cc2ccc3c(c2)OCO3)[C@@H](NC(=O)c2ccc(-c3ccccc3)cc2)c2cc(OCCCO)ccc2N1C(=O)c1ccccc1 as the compound, how does the composite z-score read?
A: Its composite z-score is 0.0316.

Q: For CC(c1ccccc1)C(O)C1C=CC2C(=O)NC(=O)C2N1Nc1ccccn1 (stereo not given), which composite z-score is on record?
A: The composite z-score was 0.0876.

Q: With COc1ccc(C#Cc2ccc3c(c2)[C@]2(C(=O)N3)[C@H](c3ccc(O)cc3)N3[C@H](c4ccccc4)[C@H](c4ccccc4)OC(=O)[C@H]3[C@@H]2C(=O)NC[C@H](O)c2ccccc2)cc1 as the compound, how does the composite z-score read?
A: Its composite z-score is 0.0319.

Q: Which composite z-score does the source give for O=C1O[C@H](c2ccccc2)[C@H](c2ccccc2)N2[C@H]1[C@@H](C(=O)O)[C@]1(C(=O)Nc3ccc(C#CC4(O)CCCCCC4)cc31)[C@H]2c1ccc(OCCO)cc1 here?
A: The composite z-score was 0.0876.

Q: For NCCCCCCNC(=O)[C@H]1C[C@H]2C(=O)NCC(=O)N2[C@H]1c1cccc(OCCO)c1, which composite z-score is on record?
A: The composite z-score was -0.0311.

Q: With C=CCOC(=O)[C@H]1[C@@H]2C(=O)O[C@@H](c3ccccc3)[C@@H](c3ccccc3)N2[C@@H](c2ccc(OCCOC(=O)[C@@H]3C[C@@H]4C(=O)NCC(=O)N4[C@@H]3c3ccc(O)cc3)cc2)[C@]12C(=O)Nc1ccccc12 as the compound, how does the composite z-score read?
A: Its composite z-score is 0.0006.

Q: With [N-]=[N+]=Nc1ccccc1C[C@]1(C(=O)NCCN2CCOCC2)N=C(c2ccc(OCCCO)cc2)O[C@H]1c1ccccc1 as the compound, how does the composite z-score read?
A: Its composite z-score is 0.194.

Q: Which composite z-score does the source give for CC(C)N1C(=O)C[C@@](C(=O)NCc2ccccc2)(c2ccc([N+](=O)[O-])cc2)[C@H]1c1ccc(CO)cc1 here?
A: Its composite z-score is -0.186.

Q: For O=C1OCCC/C=C\[C@H]2OC34C=CCN(Cn5nnc6ccccc65)C(=O)[C@H]3N(CCCCCO)C(=O)[C@@H]4C12 (stereo not given in full), which composite z-score is on record?
A: The composite z-score was -0.267.

Q: With NCCCCCNC(=O)[C@H]1C[C@H]2C(=O)NCC(=O)N2[C@H]1c1cccc(OCCO)c1 as the compound, how does the composite z-score read?
A: The composite z-score was 0.204.

Q: With CN1C=C(C(=O)OCCS(C)(=O)=O)C(C(=O)OCCS(C)(=O)=O)=CC(CCCO)=CC1C1CC1 (stereo not given) as the compound, how does the composite z-score read?
A: The composite z-score was -0.0613.

Q: With COCCOC(=O)N1C(=O)[C@@]2(c3cc(C#CC4=CCCCC4)ccc31)[C@H](C(=O)NC[C@H](O)c1ccccc1)[C@H]1C(=O)O[C@H](c3ccccc3)[C@H](c3ccccc3)N1[C@@H]2c1ccc(O)cc1 as the compound, how does the composite z-score read?
A: The composite z-score was 0.184.

Q: For CCCCCCCCCCC(O)C1C=CC2C(=O)N(Cc3ccccc3)C(=O)C2N1n1cnnc1 (stereo not given), which composite z-score is on record?
A: The composite z-score was 0.435.

Q: With Cc1ccccc1C(O)C1C=CC2C(=O)N(C)C(=O)C2N1N1CCCCC1 (stereo not given) as the compound, how does the composite z-score read?
A: The composite z-score was 0.36.

Q: Which composite z-score does the source give for CC(=O)NCCCC[C@@H]1NC(=O)[C@@H]2C[C@H](C(=O)NCCCCCCNC(=O)CS)[C@H](c3ccc(O)cc3)N2C1=O here?
A: The composite z-score was -0.256.

Q: Which composite z-score does the source give for C=CCOC(=O)[C@H]1[C@@H]2C(=O)O[C@@H](c3ccccc3)[C@@H](c3ccccc3)N2[C@@H](c2ccc(OCCOC(=O)[C@@H]3C[C@@H]4C(=O)N5CCC[C@H]5C(=O)N4[C@@H]3c3ccc(O)cc3)cc2)[C@]12C(=O)Nc1ccccc12 here?
A: The composite z-score was 0.299.

Q: For C=CCC(OC(C)=O)[C@@H]1[C@@H](N(Cc2ccc(-c3ccccc3)cc2)C(=O)Cc2ccc(OC)cc2)c2cc(OCCCO)ccc2N1C(=O)c1ccc2ccccc2n1 (stereo not given in full), which composite z-score is on record?
A: Its composite z-score is 0.0522.

Q: With COC(=O)C(CC#Cc1ccc2c(c1)[C@]1(C(=O)N2)[C@H](C(=O)NC[C@H](O)c2ccccc2)[C@H]2C(=O)O[C@H](c3ccccc3)[C@H](c3ccccc3)N2[C@@H]1c1ccc(OCCO)cc1)C(=O)OC as the compound, how does the composite z-score read?
A: The composite z-score was 1.4.

Q: Which composite z-score does the source give for COc1ccc(C(O)C2C=CC3C(=O)N(c4ccccc4)C(=O)C3N2Nc2ccc([N+](=O)[O-])cc2)cc1OCc1ccccc1 (stereo not given) here?
A: The composite z-score was 1.33.

Q: With CC(=O)NCCCC[C@@H]1NC(=O)[C@@H]2C[C@H](C(=O)NCCCCN(C)C)[C@H](c3ccc(O)cc3)N2C1=O as the compound, how does the composite z-score read?
A: Its composite z-score is -0.292.

Q: For CC(C)C(=C=CC[C@H](O)c1cccc(OCCO)c1)C[C@H](O)COCc1ccccc1, which composite z-score is on record?
A: The composite z-score was 0.119.

Q: Which composite z-score does the source give for CC(C)C(=C=CC[C@@H](O)c1ccccc1OCCO)C[C@@H](O)c1ccccn1 here?
A: Its composite z-score is -0.0847.

Q: Which composite z-score does the source give for O=C1O[C@@H](c2ccccc2)[C@@H](c2ccccc2)N2[C@@H](c3ccccc3OCCO)[C@]3(C(=O)Nc4ccc(C#CC5(O)CCCCCC5)cc43)[C@@H](C(=O)Nc3nc4ccccc4s3)[C@H]12 here?
A: Its composite z-score is 0.283.

Q: For C=CCN1C(=O)[C@]2(O[C@H](CCO)[C@@H]([Si](C)(C)c3ccc(OC)cc3)[C@@H]2C)c2cc(NC(=O)[C@H](C)O)ccc21, which composite z-score is on record?
A: Its composite z-score is 0.0203.
